Results taken from PubChem BioAssay (NCI).
This is part of a sample that, as a whole, favours compounds with a hit. Of some 79,000 tested, about 15% had one in any assay. Values without a mark were called inactive. Calls of active or inactive are those of the source. Cut-off read from the data, not from the text of the source: active = growth inhibition above about 70%; inactive = the rest.

Tests used:
[1] = NCI Yeast Anticancer Drug Screen. Data for the rad52 strain (AID 147);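 note: 0% = growth of vehicle-treated control cultures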; conditions: S. cerevisiae rad52 mutant growth inhibition, stronger effect = higher value
Summary of the method: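 Screen used a yeast mutant impaired in DNA repair. After compound exposure, growth was measured. Values reflect inhibition compared with vehicle-treated cells.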

[2] = NCI Yeast Anticancer Drug Screen. Data for the wt1 strain (AID 149);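 note: 0% = growth of vehicle-treated wt1 cultures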; conditions: S. cerevisiae wt1 strain (SPY 50644) growth inhibition, stronger effect = higher value
Summary of the method: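 Readout: yeast growth inhibition, normalised to vehicle controls, in the wt1 strain exposed to test compounds.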

[3] = NCI Yeast Anticancer Drug Screen. Data for the rad50EPP+ strain (AID 151);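 note: 0% = growth of vehicle-treated control cultures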; conditions: S. cerevisiae rad50 mutant strain, stronger effect = higher value
Summary of the method: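 Exposing the rad50EPP+ strain to each compound, growth was compared with vehicle-only cultures to give inhibition.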

[4] = NCI Yeast Anticancer Drug Screen. Data for the mgt1 strain (AID 153); conditions: S. cerevisiae mgt1 mutant growth inhibition, stronger effect = higher value
Summary of the method: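 Genetically defined yeast (mgt1) treated with compound; inhibition of growth expressed against vehicle-treated controls.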

[5] = NCI Yeast Anticancer Drug Screen. Data for the rad50 strain (AID 155);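 note: 0% = growth of vehicle-only cultures of the same strain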; conditions: S. cerevisiae rad50 strain growth inhibition, stronger effect = higher value
Summary of the method: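 Compounds were tested on a yeast strain with an engineered DNA damage repair alteration; the reported value is growth inhibition normalised to vehicle treatment.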

[6] = NCI Yeast Anticancer Drug Screen. Data for the mec2-1 strain (AID 157); conditions: S. cerevisiae mec2-1 strain, stronger effect = higher value
Summary of the method: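 Readout is yeast growth inhibition, normalised to vehicle-treated controls, in the mec2-1 strain exposed to compound.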

[7] = NCI Yeast Anticancer Drug Screen. Data for the sgs1 mgt1 strain (AID 161);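 note: 0% = growth of cultures given vehicle only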; conditions: S. cerevisiae sgs1 mgt1 strain, stronger effect = higher value
Summary of the method: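 Compounds are added to genetically altered yeast, and growth is compared with cultures given vehicle alone to give percent inhibition.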

[8] = NCI Yeast Anticancer Drug Screen. Data for the CLN2oe strain (AID 163);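 note: 0% = growth of vehicle-only control cultures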; conditions: S. cerevisiae CLN2oe strain, stronger effect = higher value
Summary of the method: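 Values reflect how much compound exposure reduced yeast growth, referenced to vehicle-exposed cells. Assay organism is a strain with a defined genetic change affecting cell-cycle control.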

[9] = NCI Yeast Anticancer Drug Screen. Data for the cln2 rad14 strain (AID 165);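 note: 0% = growth equal to vehicle treated cultures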; conditions: S. cerevisiae cln2 rad14 strain, stronger effect = higher value
Summary of the method: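 Relative to vehicle controls, growth inhibition of compound-treated cln2 rad14 yeast was recorded.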

[10] = NCI Yeast Anticancer Drug Screen. Data for the bub3 strain (AID 167); conditions: S. cerevisiae bub3 mutant strain, stronger effect = higher value
Summary of the method: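 Growth of a checkpoint-deficient yeast mutant is measured after compound exposure. Values represent inhibition relative to vehicle.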

[11] = NCI Yeast Anticancer Drug Screen. Data for the mlh1 strain (AID 171);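 note: 0% = growth of vehicle-treated control cultures of the same strain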; conditions: S. cerevisiae mlh1 strain growth inhibition, stronger effect = higher value
Summary of the method: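 Steps: expose the defined-mutant yeast strain to compound; expose a parallel culture to vehicle; measure growth; express compound effect as inhibition relative to the vehicle culture.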

[12] = NCI Yeast Anticancer Drug Screen. Data for the sgs1 strain (AID 173);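 note: 0% = growth of vehicle-only control cultures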; conditions: S. cerevisiae sgs1 mutant, stronger effect = higher value
Summary of the method: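 Treat defined-mutant yeast with compound; measure growth; calculate inhibition relative to vehicle-treated cells.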

[13] = NCI Yeast Anticancer Drug Screen. Data for the mlh1 rad18 strain (AID 175); conditions: S. cerevisiae mlh1 rad18 strain growth inhibition, stronger effect = higher value
Summary of the method: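 Test agents were incubated with a yeast strain of defined genotype (DNA damage repair defect). Inhibition of growth was derived by comparison with vehicle-exposed cultures.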

[14] = NCI Yeast Anticancer Drug Screen. Data for the rad18 strain (AID 177); conditions: S. cerevisiae rad18 mutant growth inhibition, stronger effect = higher value
Summary of the method: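 A genetically defined yeast mutant impaired in DNA damage repair was treated with test compounds, then its growth was measured against cultures receiving vehicle alone.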

[15] = NCI Yeast Anticancer Drug Screen. Data for the rad14 strain (AID 159);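 note: 0% = growth of vehicle-treated control cultures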; conditions: S. cerevisiae rad14 strain growth inhibition, stronger effect = higher value
Summary of the method: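 Compound-treated yeast with a defined DNA-repair lesion; growth inhibition normalised to vehicle-treated cultures.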

[16] = at 5.0 µM (retest, dose inferred, filed as 0.5)
[17] = at 50.0 µM (retest, dose inferred, filed as 5.0)

In the case of `O=[n+]1c2ccccc2n([O-])c2cc(Br)ccc21`, the growth inhibition ([1]; at 1.2 µM) is reported as 94% (active), the growth inhibition ([1]; at 3.7 µM) is reported as 98% (active) and the growth inhibition ([1]; at 11.0 µM) is reported as 98% (active). For the same compound, the growth inhibition ([1]; at 33.0 µM) was 98% (active), the growth inhibition ([1]; at 100.0 µM) was 98% (active) and the growth inhibition ([2]; at 1.2 µM) was 7%. The growth inhibition ([2]; at 3.7 µM) was 43%, the growth inhibition ([2]; at 11.0 µM) was 82% (active) and the growth inhibition ([2]; at 33.0 µM) was 99% (active). For the same compound, the growth inhibition ([2]; at 100.0 µM) was 98% (active), the growth inhibition ([3]; at 1.2 µM) was 96% (active) and the growth inhibition ([3]; at 3.7 µM) was 98% (active). The growth inhibition ([3]; at 11.0 µM) was 99% (active), the growth inhibition ([3]; at 33.0 µM) was 99% (active) and the growth inhibition ([3]; at 100.0 µM) was 97% (active). It also gave a growth inhibition ([4]; at 1.2 µM) of 5%, a growth inhibition ([4]; at 3.7 µM) of 5% and a growth inhibition ([4]; at 11.0 µM) of 51%. The growth inhibition ([4]; at 33.0 µM) was 99% (active), the growth inhibition ([4]; at 100.0 µM) was 98% (active) and the growth inhibition ([5]; at 1.2 µM) was 86% (active). The growth inhibition ([5]; at 3.7 µM) was 97% (active), the growth inhibition [5, 16] was 96% (active) and the growth inhibition ([5]; at 11.0 µM) was 98% (active). For the same compound, the growth inhibition ([5]; at 33.0 µM) was 99% (active), the growth inhibition [5, 17] was 98% (active) and the growth inhibition ([5]; at 50.0 µM) was 99.2% (active). For the same compound, the growth inhibition ([5]; at 100.0 µM) was 97% (active), the growth inhibition ([6]; at 1.2 µM) was 18% and the growth inhibition ([6]; at 3.7 µM) was 52%. The growth inhibition [6, 16] was 85% (active), the growth inhibition ([6]; at 11.0 µM) was 92% (active) and the growth inhibition ([6]; at 33.0 µM) was 99% (active). For the same compound, the growth inhibition [6, 17] was 99% (active), the growth inhibition ([6]; at 50.0 µM) was 99.3% (active) and the growth inhibition ([6]; at 100.0 µM) was 98% (active). The growth inhibition [7, 16] was 66%, the growth inhibition [7, 17] was 99% (active) and the growth inhibition ([7]; at 50.0 µM) was 99.2% (active). For the same compound, the growth inhibition ([8]; at 1.2 µM) was 6%, the growth inhibition ([8]; at 3.7 µM) was 9% and the growth inhibition ([8]; at 11.0 µM) was 38%. For the same compound, the growth inhibition ([8]; at 33.0 µM) was 99% (active), the growth inhibition ([8]; at 100.0 µM) was 98% (active) and the growth inhibition [9, 16] was 19%. The growth inhibition [9, 17] was 99% (active), the growth inhibition ([9]; at 50.0 µM) was 94.6% (active) and the growth inhibition ([10]; at 1.2 µM) was 42%. For the same compound, the growth inhibition ([10]; at 3.7 µM) was 63%, the growth inhibition [10, 16] was 63% and the growth inhibition ([10]; at 11.0 µM) was 96% (active). For the same compound, the growth inhibition ([10]; at 33.0 µM) was 99% (active), the growth inhibition [10, 17] was 99% (active) and the growth inhibition ([10]; at 50.0 µM) was 99.4% (active). The growth inhibition ([10]; at 100.0 µM) was 99% (active), the growth inhibition ([11]; at 1.2 µM) was -3% and the growth inhibition ([11]; at 3.7 µM) was 19%. The growth inhibition ([11]; at 11.0 µM) was 61%, the growth inhibition ([11]; at 33.0 µM) was 99% (active) and the growth inhibition ([11]; at 100.0 µM) was 98% (active). For the same compound, the growth inhibition ([12]; at 1.2 µM) was 34%, the growth inhibition ([12]; at 3.7 µM) was 39% and the growth inhibition ([12]; at 11.0 µM) was 97% (active). For the same compound, the growth inhibition ([12]; at 33.0 µM) was 99% (active), the growth inhibition ([12]; at 100.0 µM) was 98% (active) and the growth inhibition [13, 16] was 87% (active). The growth inhibition [13, 17] was 98% (active), the growth inhibition ([13]; at 50.0 µM) was 99.2% (active) and the growth inhibition ([14]; at 1.2 µM) was 84% (active). For the same compound, the growth inhibition ([14]; at 3.7 µM) was 92% (active), the growth inhibition ([14]; at 11.0 µM) was 98% (active) and the growth inhibition ([14]; at 33.0 µM) was 99% (active). The growth inhibition ([14]; at 100.0 µM) was 98% (active).
Work on `O=C1NC(=O)c2ccc([N+](=O)[O-])c3cccc1c23` yielded a growth inhibition ([1]; at 1.2 µM) of 11%, a growth inhibition ([1]; at 3.7 µM) of 27% and a growth inhibition ([1]; at 11.0 µM) of 36%. The growth inhibition ([1]; at 33.0 µM) was 56%, the growth inhibition ([1]; at 100.0 µM) was 73% (active) and the growth inhibition ([2]; at 1.2 µM) was -12%. It also gave a growth inhibition ([2]; at 3.7 µM) of 32%, a growth inhibition ([2]; at 11.0 µM) of 25% and a growth inhibition ([2]; at 33.0 µM) of 24%. The growth inhibition ([2]; at 100.0 µM) was 36%, the growth inhibition ([3]; at 1.2 µM) was 45% and the growth inhibition ([3]; at 3.7 µM) was 51%. The growth inhibition ([3]; at 11.0 µM) was 65%, the growth inhibition ([3]; at 33.0 µM) was 78% (active) and the growth inhibition ([3]; at 100.0 µM) was 81% (active). The growth inhibition ([4]; at 1.2 µM) was 11%, the growth inhibition ([4]; at 3.7 µM) was 18% and the growth inhibition ([4]; at 11.0 µM) was 20%. The growth inhibition ([4]; at 33.0 µM) was 30%, the growth inhibition ([4]; at 100.0 µM) was 49% and the growth inhibition ([5]; at 1.2 µM) was 7%. The growth inhibition ([5]; at 3.7 µM) was 13%, the growth inhibition [5, 16] was -15% and the growth inhibition ([5]; at 11.0 µM) was 20%. For the same compound, the growth inhibition ([5]; at 33.0 µM) was 47%, the growth inhibition [5, 17] was 55% and the growth inhibition ([5]; at 50.0 µM) was 64.5%. It also gave a growth inhibition ([5]; at 100.0 µM) of 65%, a growth inhibition ([15]; at 1.2 µM) of -2% and a growth inhibition ([15]; at 3.7 µM) of 5%. The growth inhibition ([15]; at 11.0 µM) was 21%, the growth inhibition ([15]; at 33.0 µM) was 55% and the growth inhibition ([15]; at 100.0 µM) was 79% (active). It also gave a growth inhibition [7, 16] of -8%, a growth inhibition [7, 17] of 23% and a growth inhibition ([7]; at 50.0 µM) of 68.8%. The growth inhibition ([8]; at 1.2 µM) was -2%, the growth inhibition ([8]; at 3.7 µM) was -1% and the growth inhibition ([8]; at 11.0 µM) was 3%. The growth inhibition ([8]; at 33.0 µM) was 17%, the growth inhibition ([8]; at 100.0 µM) was 68% and the growth inhibition [9, 16] was 24%. For the same compound, the growth inhibition [9, 17] was 68%, the growth inhibition ([9]; at 50.0 µM) was 72.2% (active) and the growth inhibition ([10]; at 1.2 µM) was 28%. It also gave a growth inhibition ([10]; at 3.7 µM) of 43%, a growth inhibition [10, 16] of 2% and a growth inhibition ([10]; at 11.0 µM) of 39%. For the same compound, the growth inhibition ([10]; at 33.0 µM) was 55%, the growth inhibition [10, 17] was 79% (active) and the growth inhibition ([10]; at 50.0 µM) was 51.9%. For the same compound, the growth inhibition ([10]; at 100.0 µM) was 67%, the growth inhibition ([11]; at 1.2 µM) was 32% and the growth inhibition ([11]; at 3.7 µM) was 28%. For the same compound, the growth inhibition ([11]; at 11.0 µM) was 41%, the growth inhibition ([11]; at 33.0 µM) was 65% and the growth inhibition ([11]; at 100.0 µM) was 75% (active). The growth inhibition ([12]; at 1.2 µM) was 41%, the growth inhibition ([12]; at 3.7 µM) was 51% and the growth inhibition ([12]; at 11.0 µM) was 66%. The growth inhibition ([12]; at 33.0 µM) was 78% (active), the growth inhibition ([12]; at 100.0 µM) was 74% (active) and the growth inhibition [13, 16] was 51%. The growth inhibition [13, 17] was 87% (active), the growth inhibition ([13]; at 50.0 µM) was 37.5% and the growth inhibition ([14]; at 1.2 µM) was 48%. The growth inhibition ([14]; at 3.7 µM) was 72% (active), the growth inhibition ([14]; at 11.0 µM) was 86% (active) and the growth inhibition ([14]; at 33.0 µM) was 93% (active). For the same compound, the growth inhibition ([14]; at 100.0 µM) was 92% (active).
